Several values for one entry are separate records, joined by “and”; a condition that tells them apart may be missing. Identical values can stand only once. Results filed as inconclusive are left out. Where a call stands in place of a potency, no number is given. A structure can be active in one record and inactive in another. Activity calls are given as the source filed them. Unless noted, the call rests on the fitted dose curve.
Test system: not listed separately
Assay: qHTS assay to identify small molecule agonists of the sonic hedgehog signaling (Shh) pathway (AID 1259368); further: nearly all actives have a fitted effect of over 15% in size; further: potency means the concentration at half of the fitted maximal effect
Conditions: NIH/3T3 Gli1-Luc reporter, luciferase, 24 h; series mostly up to 92.4 µM
How it was run: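 NIH/3T3-derived 3T3Gli1-Luc cells with stably integrated Gli1-driven firefly luciferase, 2,000 cells/well, compounds added after 4 hr. Incubated 24 hr at 37C, 5% CO2; luminescence read after 30 min with luciferase reagent at room temperature.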

SMILES	Potency
O=Cc1ccccc1O	inactive
C[C@]12CCC(=O)C=C1CC[C@@H]1[C@@H]2C(=O)C[C@@]2(C)[C@H]1CC[C@]2(O)C(=O)CO	inactive
O=[N+]([O-])c1ccc2c(c1)Cc1ccccc1-2	inactive
c1ccc2sc(SSN3CCOCC3)nc2c1	inactive
CN(C)CCN(Cc1cccs1)c1ccccn1	inactive
OC1CCCCCCCCCCC1	inactive
COC(=O)CCC(=O)OC	inactive
CCCCC(CC)COCC1CO1 (centres undefined)	inactive
Nc1ccccc1N	788 nM (active) and 13.7 µM (active)
CCC(C)CO (centres undefined)	inactive
Nc1ncnc2nc[nH]c12	inactive
c1cc(N(CC2CO2)CC2CO2)ccc1OCC1CO1 (centres undefined)	inactive
Nc1ccc(Nc2ccccc2)cc1	inactive
CCCCOCCOCCO	inactive
c1ccc2c(c1)Oc1ccccc1S2	inactive
c1ccncc1	inactive
Nc1ccc(Cl)cc1Cl	inactive
CCCCCCCCCCCO	inactive
CCCCOCCOCCOCCO	inactive

SMILES	Potency
CCC(C)OC(=O)c1ccc(O)cc1 (centres undefined)	inactive
CCOC(=O)C(C#N)=C(c1ccccc1)c1ccccc1	inactive
CCC(C)(O)CCCC(C)C (centres undefined)	inactive
CC(=O)CC/C=C(\C)CCC=C(C)C	inactive
CC1=CC2C3CC(C=C3C)C2C1 (centres undefined)	inactive
Cn1cnc([N+](=O)[O-])c1Sc1ncnc2nc[nH]c12	inactive
C=CC(C)(CCC=C(C)C)OC(C)=O (centres undefined)	inactive
CCCCNS(=O)(=O)c1ccccc1	inactive
OC(CCl)CCl	inactive
COc1ccccc1/C=C/C=O	inactive
O=C(OCc1ccccc1)c1ccccc1O	inactive
c1cc(-c2ccncc2)ccn1	inactive
CC(C)OB(OC(C)C)OC(C)C	inactive
CC(CCC(=O)O)(c1ccc(O)cc1)c1ccc(O)cc1	inactive
CC(C)OC=O	inactive
COC(=O)C1=C(C)NC(C)=C(C(=O)OCCN(C)Cc2ccccc2)C1c1cccc([N+](=O)[O-])c1 (centres undefined)	inactive
CC(C)=CCCC(C)CCO (centres undefined)	inactive
O=C(c1ccccc1)c1ccc(O)cc1O	inactive

Test system: not listed separately
Assay: qHTS assay to identify small molecule antagonists of the sonic hedgehog signaling (Shh) pathway (AID 1259369); further: nearly all actives have a fitted effect of over 45% in size; further: potency means the concentration at half of the fitted maximal effect
Conditions: NIH/3T3 Gli1-Luc reporter, Shh antagonist, luminescence 24 h; series mostly up to 92.4 µM
How it was run: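 NIH/3T3-derived Gli1-Luc reporter cells plated 4 h, dosed with compound, then stimulated with conditioned medium for 24 h at 37 C. Firefly luciferase luminescence read after 30 min with detection reagent at room temperature.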

SMILES	Potency
O=Cc1ccccc1O	inactive
C[C@]12CCC(=O)C=C1CC[C@@H]1[C@@H]2C(=O)C[C@@]2(C)[C@H]1CC[C@]2(O)C(=O)CO	54.5 µM (active) and inactive
O=[N+]([O-])c1ccc2c(c1)Cc1ccccc1-2	inactive
S=C(NC1CCCCC1)NC1CCCCC1	24.3 µM (active)
c1ccc2sc(SSN3CCOCC3)nc2c1	9.67 µM (active)
CN(C)CCN(Cc1cccs1)c1ccccn1	inactive
OC1CCCCCCCCCCC1	inactive
COC(=O)CCC(=O)OC	inactive
CCCCC(CC)COCC1CO1 (centres undefined)	inactive
Nc1ccccc1N	inactive and 30.6 µM (active)
CCC(C)CO (centres undefined)	inactive
Nc1ncnc2nc[nH]c12	inactive
c1cc(N(CC2CO2)CC2CO2)ccc1OCC1CO1 (centres undefined)	3.44 µM (active) and 9.69 µM (active)
Nc1ccc(Nc2ccccc2)cc1	4.8 µM (active) and 1.72 µM (active) and 4.33 µM (active)
O=C(/C=C/C=C/c1ccc2c(c1)OCO2)N1CCCCC1	inactive
CCCCOCCOCCO	inactive
c1ccc2c(c1)Oc1ccccc1S2	inactive
c1ccncc1	inactive
Nc1ccc(Cl)cc1Cl	inactive
CCCCCCCCCCCO	inactive

SMILES	Potency
CCCCOCCOCCOCCO	inactive
CCC(C)OC(=O)c1ccc(O)cc1 (centres undefined)	inactive
CCOC(=O)C(C#N)=C(c1ccccc1)c1ccccc1	inactive
CCC(C)(O)CCCC(C)C (centres undefined)	inactive
CC(=O)CC/C=C(\C)CCC=C(C)C	inactive
CC1=CC2C3CC(C=C3C)C2C1 (centres undefined)	inactive and 21.7 µM (active)
Cn1cnc([N+](=O)[O-])c1Sc1ncnc2nc[nH]c12	30.4 µM (active)
C=CC(C)(CCC=C(C)C)OC(C)=O (centres undefined)	inactive
CCCCNS(=O)(=O)c1ccccc1	inactive
OC(CCl)CCl	inactive
COc1ccccc1/C=C/C=O	35.3 µM (active) and inactive
O=C(OCc1ccccc1)c1ccccc1O	inactive
c1cc(-c2ccncc2)ccn1	inactive
CC(C)OB(OC(C)C)OC(C)C	inactive
CC(CCC(=O)O)(c1ccc(O)cc1)c1ccc(O)cc1	inactive
CC(C)OC=O	32.6 µM (active) and inactive
COC(=O)C1=C(C)NC(C)=C(C(=O)OCCN(C)Cc2ccccc2)C1c1cccc([N+](=O)[O-])c1 (centres undefined)	68.2 µM (active)
CC(C)=CCCC(C)CCO (centres undefined)	inactive
O=C(c1ccccc1)c1ccc(O)cc1O	27.8 µM (active)

Molecular target: Estrogen receptor beta (Homo sapiens) (UniProt Q92731)
Sequence (Q92731 whole entry, looked up): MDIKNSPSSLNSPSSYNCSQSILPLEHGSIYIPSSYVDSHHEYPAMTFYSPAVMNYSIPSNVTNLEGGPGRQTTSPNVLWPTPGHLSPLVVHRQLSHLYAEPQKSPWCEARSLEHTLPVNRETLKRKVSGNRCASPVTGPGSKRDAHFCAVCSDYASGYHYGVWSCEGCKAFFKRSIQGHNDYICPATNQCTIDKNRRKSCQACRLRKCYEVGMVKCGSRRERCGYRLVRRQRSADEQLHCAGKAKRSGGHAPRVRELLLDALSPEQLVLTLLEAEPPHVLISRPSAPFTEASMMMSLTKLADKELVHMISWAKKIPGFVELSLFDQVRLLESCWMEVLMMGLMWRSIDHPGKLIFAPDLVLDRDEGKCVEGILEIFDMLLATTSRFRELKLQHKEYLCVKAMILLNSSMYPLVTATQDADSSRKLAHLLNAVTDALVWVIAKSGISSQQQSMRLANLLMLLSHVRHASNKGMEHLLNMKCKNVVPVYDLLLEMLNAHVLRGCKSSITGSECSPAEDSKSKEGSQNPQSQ
Assay: qHTS assay to identify small molecule agonists of the estrogen receptor beta (ER-beta) signaling pathway (AID 1259377; active means well fitted activation curve with a large enough effect in the signal ratio in the repeat runs, not every such curve was filed as active; the % refers to the signal ratio)
Conditions: ER-beta-UAS-bla HEK293T, beta-lactamase FRET ratio, 16 h; series mostly up to 92.4 µM
How it was run: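 In HEK293T cells bearing a UAS-beta-lactamase reporter under ER-beta control, DMSO-delivered compounds were incubated for 16 hr at 37C. Activity was detected as fluorescence 2 hours after LiveBLAzer B/G FRET substrate addition.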

SMILES	Potency
C[C@]12CCC(=O)C=C1CC[C@@H]1[C@@H]2C(=O)C[C@@]2(C)[C@H]1CC[C@]2(O)C(=O)CO	inactive
O=[N+]([O-])c1ccc2c(c1)Cc1ccccc1-2	inactive
S=C(NC1CCCCC1)NC1CCCCC1	inactive
CCCCC(CC)COCC1CO1 (centres undefined)	inactive
Nc1ncnc2nc[nH]c12	inactive
O=C(/C=C/C=C/c1ccc2c(c1)OCO2)N1CCCCC1	inactive
CCCCOCCOCCO	inactive
c1ccc2c(c1)Oc1ccccc1S2	inactive
c1ccncc1	inactive
CCCCCCCCCCCO	inactive
CCCCOCCOCCOCCO	inactive
CCOC(=O)C(C#N)=C(c1ccccc1)c1ccccc1	inactive
CC(=O)CC/C=C(\C)CCC=C(C)C	inactive
CC1=CC2C3CC(C=C3C)C2C1 (centres undefined)	inactive
Cn1cnc([N+](=O)[O-])c1Sc1ncnc2nc[nH]c12	inactive
CCCCNS(=O)(=O)c1ccccc1	inactive
OC(CCl)CCl	inactive
COc1ccccc1/C=C/C=O	inactive
O=C(OCc1ccccc1)c1ccccc1O	inactive
c1cc(-c2ccncc2)ccn1	inactive
CC(C)OB(OC(C)C)OC(C)C	inactive
CC(CCC(=O)O)(c1ccc(O)cc1)c1ccc(O)cc1	inactive
CC(C)=CCCC(C)CCO (centres undefined)	inactive

— PubChem BioAssay (Tox21)
